IL1B secr inh: inflammasome signaling inhibition, IL-1 beta readout; THP-1 LPS/ATP IL-1B secretion, AlphaLISA, 16 h; hits give low values; activity change, % at 57.5 µM; 360,000 compounds, 4.7% hits; AID 743279; in the data active = activity change below about -50%; inconclusive = mostly about -30% to -49%
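THP-1 cells pretreated 1 hr with compounds (up to 57.5 uM final), then stimulated with LPS (250 ng/mL final) plus ATP (1.25 mM final); secreted IL-1B measured by AlphaLISA after 16 hr, decreased signal indicating inhibition.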
HT1080-NT tox: kills 2HG-producing HT-1080-NT fibrosarcoma cells | AID 686970 | 360,000 compounds, 1.6% hits | HT-1080-NT fibrosarcoma viability, CellTiter-Glo ATP luminescence, 48 h | Potency, µM (titrated, usually from 46.1 µM), for the others: top-dose activity, negative = less viability, hits mostly cytotoxic;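 note: NT is the 2HG producing partner of a matched IDH1 knockdown line; potency is the fitted concentration of half-maximal effect; 0% = DMSO-treated cells and -100% = media-only wells without cells; nearly all actives have a fitted effect of over 55% in size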
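Viability by CellTiter-Glo luminescence after 48 h compound exposure at 37C of HT-1080-NT cells (750/well, RPMI, 5% FBS). % activity scaled between DMSO wells and medium-only wells, then curve-fitted and categorized by curve class.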
DT40 TDP1 CPT: DT40-hTDP1 cell growth loss with CPT. chicken DT40 Tdp1-/-;hTDP1 cells + 20 nM CPT, ATP luminescence, 48 h. Potency, µM (series often up to 46.2 µM), inactives show at the highest dose activity change, negative = growth inhibition, usual class: inhibitors. 420,000 compounds, 12% hits. AID 686979; note: potency is the fitted concentration of half-maximal effect; nearly all actives have a fitted effect of over 55% in size
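Chicken DT40 Tdp1-/- cells complemented with human TDP1, 400 cells/well, exposed to compounds plus 20 nM camptothecin for at least 48 h at 37 C; viability read as ATP content by CellTiter-Glo luminescence.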
ALOX12 inh: ALOX12 (human) lipoxygenase inhibition. P18054. purified 12hLO, xylenol orange hydroperoxide absorbance. Potency, µM (doses to about 108 µM), for inactives: top-dose activity change, negative = inhibition, hits mostly inhibitors. 580,000 compounds, 1.1% hits; note: potency is the fitted concentration of half-maximal effect
Target sequence (P18054 whole entry, looked up): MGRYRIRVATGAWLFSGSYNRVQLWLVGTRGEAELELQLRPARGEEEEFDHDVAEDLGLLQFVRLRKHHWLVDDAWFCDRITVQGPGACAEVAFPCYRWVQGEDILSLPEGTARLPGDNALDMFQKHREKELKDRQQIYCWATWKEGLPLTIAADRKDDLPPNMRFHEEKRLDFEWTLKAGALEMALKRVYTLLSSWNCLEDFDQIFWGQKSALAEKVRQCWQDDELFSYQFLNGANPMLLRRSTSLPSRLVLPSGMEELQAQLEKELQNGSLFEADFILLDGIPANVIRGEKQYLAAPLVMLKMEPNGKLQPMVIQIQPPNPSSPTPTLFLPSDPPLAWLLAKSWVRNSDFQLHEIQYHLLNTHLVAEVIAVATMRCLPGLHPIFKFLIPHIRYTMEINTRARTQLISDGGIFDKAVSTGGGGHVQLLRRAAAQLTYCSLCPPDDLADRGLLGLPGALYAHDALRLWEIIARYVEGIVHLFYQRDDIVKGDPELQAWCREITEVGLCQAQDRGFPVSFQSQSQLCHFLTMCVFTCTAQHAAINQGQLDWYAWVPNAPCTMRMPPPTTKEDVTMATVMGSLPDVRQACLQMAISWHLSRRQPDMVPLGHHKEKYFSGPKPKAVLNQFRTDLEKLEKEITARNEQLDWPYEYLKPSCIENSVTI
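Hydroperoxide product was detected by ferrous iron/xylenol orange as the 573 to 405 nm absorbance ratio. Arachidonic acid at 40 uM (final) was turned over for 30 min at room temperature by 150 nM human 12hLO, pH 7.0 Hepes buffer, after 15 min compound preincubation.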
TDP1 cell noCPT: qHTS for Inhibitors of human tyrosyl-DNA phosphodiesterase 1 (TDP1): qHTS in cells in absence of CPT; Potency, µM (series often up to 46.2 µM), for the others: top-dose activity change, negative = growth inhibition, hits mostly inhibitors; 420,000 compounds, 15% hits; DT40 Tdp1-/- hTDP1 cells, no CPT, ATP luminescence, 48 h; note: potency is the fitted concentration of half-maximal effect; nearly all actives have a fitted effect of over 55% in size
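Chicken DT40 Tdp1-/- cells complemented with human TDP1, screened without camptothecin (DMSO vehicle only), 400 cells/well. Compounds pin-transferred, cells incubated at 37 °C for at least 48 hr. Growth read as ATP-dependent luminescence (CellTiter-Glo, 30 min at RT).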
HT1080 IDH1KD tx: kills HT-1080 cells with IDH1 knockdown | 360,000 compounds, 2% hits | Potency, µM (series often up to 46.1 µM), for inactives: at the highest dose activity, negative = toxicity, usual class: cytotoxic | HT-1080 IDH1 knockdown viability, ATP luminescence, 48 h;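 note: potency is the fitted concentration of half-maximal effect; 0% = DMSO wells and -100% = cell-free medium wells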
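HT-1080-IDH1KD cells (IDH1 knocked down), 750/well in RPMI with 5% FBS, treated with compound 48 h at 37 degrees C. Viability by CellTiter-Glo luminescence, normalised to DMSO and no-cell wells; concentration-response curves classed.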
Starred values were filed as active, the others as inactive; ? = inconclusive; . = no result given; [ ] = another dose, or the depositor's remark. Many of the other results were omitted from the sample, so hits are more common in it than they were. Unless noted, calls come from the whole dose curve; as a rule, active = well fitted curve in the direction sought with a large enough effect; inconclusive = small, poorly fitted or top-dose-only effect, or another doubt; inactive = no such curve, though single readings can be large; an effect the other way counts as inactive or inconclusive. Unless noted, % is set by controls: 0 for no effect and ±100 for the full control effect.

SMILES	IL1B secr inh	HT1080-NT tox	DT40 TDP1 CPT	ALOX12 inh	TDP1 cell noCPT	HT1080 IDH1KD tx
CC(=O)N1/C(=C/c2ccc(N(C)C)cc2)C(=O)c2ccccc21	-95*	3.3µM*	0.52µM*	-16%	0.46µM*	?
Cc1csc(N(C(=O)c2ccccc2F)c2ccccc2)n1	11	0%	23µM*	-4%	10µM*	-4%
O=C(Nc1cccnc1)C1CCC(CNS(=O)(=O)c2cccc3nsnc23)CC1 (stereo unspecified)	-10	-4%	-28%	-9%	?	-3%
COC(CNC(=O)c1ccc2nc(-c3ccccc3)c(-c3ccccc3)nc2c1)OC	?	-3%	?	13%	12µM*	-7%
CN(c1ccc(C(=O)N/N=C/c2cccc([N+](=O)[O-])c2)cc1)S(=O)(=O)c1ccccc1	-10	-21%	8.2µM*	-4%	?	?
CCC(C)NC(=O)c1ccccc1NC(=O)c1cnc2ccccc2n1 (stereo unspecified)	.	.	.	-4%	.	.
COC(=O)N1CCCCC1c1cc(C(=O)Nc2ccccc2Cl)no1 (stereo unspecified)	0	?	?	4%	?	2%
O=C(CCNc1ccc(Br)cc1)c1cccc([N+](=O)[O-])c1	-16	23µM*	15µM*	-3%	18µM*	?
CCOc1ccc(Nc2nc3ccccc3n3cnnc23)cc1	0	-2%	?	5%	23µM*	2%
Cc1[nH]c2ccccc2c1C(=O)COC(=O)C1CC(O)CN1S(=O)(=O)c1ccc(Cl)cc1 (stereo unspecified)	-76*	-27%	?	18%	?	?
CC(C)c1nc(-c2ccc(OC3CCN(C(=O)c4cc(F)ccc4F)C3)cc2)no1 (stereo unspecified)	.	.	.	9%	.	.
CCOC(=O)C1(Cc2ccc(Cl)cc2)CCNCC1	.	.	.	30%	.	.
COC1CCOC2(CCN(C(=O)c3cccc(C)c3)CC2)C1 (stereo unspecified)	.	.	.	44%	.	.
COc1ccc(Nc2nc(Nc3ccc(F)cc3)nc3nccnc23)cc1	.	.	.	2%	.	.
O=C(Nc1ccc(SC(F)F)cc1)c1cc(-c2ccccc2)nc2ccccc12	.	.	.	40µM*	.	.
CCC(C)[C@H](NC(=O)Nc1ccc(C)cc1C)C(=O)O (stereo partly specified)	10	2%	12µM*	61%	-61%	6%
CCCCN(C)C(=O)Cc1c(OC)ccc2cc(Br)ccc12	14	-7%	23µM*	-20%	18µM*	-2%
Cc1ccccc1C(=O)NC(Nc1ccccc1)C(Cl)(Cl)Cl (stereo unspecified)	.	.	.	-4%	.	.
CCOC1CCOC2(CCN(C(=O)c3ccoc3)CC2)C1 (stereo unspecified)	.	.	.	33%	.	.
Cn1cc(S(=O)(=O)N2CCc3ccccc32)cc1C(=O)Nc1ccccc1F	.	.	.	-3%	.	.
Cc1ccc(C(=O)Nc2nc(COc3ccccc3)cs2)s1	-87*	?	?	-20%	?	?
CCOc1cc(C(N)=O)cc(Cl)c1OCC	-2	-7%	?	5%	23µM*	-11%
Cc1cccc(NC(=O)CN2CCC(C(=O)c3ccc4c(c3)OCCO4)CC2)c1	?	-5%	?	8%	16µM*	-7%
O=C(Nc1ccccc1)C1Sc2nnc(-c3ccccc3)n2NC12CCCCC2 (stereo unspecified)	.	.	.	66%	.	.
CCCCn1nc(C(=O)Nc2cccc(C(F)(F)F)c2)c2ccccc2c1=O	.	.	.	-43%	.	.
SMILES	IL1B secr inh	HT1080-NT tox	DT40 TDP1 CPT	ALOX12 inh	TDP1 cell noCPT	HT1080 IDH1KD tx
Cc1onc(-c2cnn(C)c2NCc2ccc(C#N)cc2)c1C(=O)NCC1CCOCC1	.	.	.	-17%[176 µM]	.	.
COc1ccc(-c2c(C)oc3c(C)c(OCCN4CCCCC4)ccc3c2=O)cc1	.	.	.	-2%	.	.
Cc1ccc(NC2(c3nnnn3-c3ccc(C)cc3)CCCC2)cc1	.	.	.	-6%	.	.
Oc1cc(C2CCCCC2)cc(C2CCCCC2)c1	.	.	.	-19%	.	.
Cc1ccc(S(=O)(=O)N2CCC(n3cnnc3-c3ccccc3)CC2)cc1C	.	.	.	5%	.	.
COc1ccc(-c2cc(CNC(=O)CCl)on2)cc1	-92*	?	?	3%	?	?
Cc1ccc(NC(=O)c2cc(-c3cccnc3)nc3ccccc23)cc1	.	.	.	-40%	.	.
CCS(=O)(=O)N1CCc2cc(C(=O)Nc3cccc(C(C)=O)c3)ccc21	.	.	?	-15%	18µM*	.
CN(CC(=O)Nc1ccc(Cl)c(C(F)(F)F)c1)C(=O)CNC(=O)C1CCCCC1	10	0%	?	?	16µM*	-3%
Cc1ccc(C(=O)c2ccccc2C(=O)OCCOc2ccc(Cl)cc2Cl)cc1	.	.	.	-5%	.	.
O=C(NCCCSc1ccccc1)c1cnc(Cl)c(Cl)c1	-94*	-5%	-27%	?	-25%	-7%
Nc1nc(SCc2ccccc2)c2ncn(C3OC(CO)C(O)C3O)c2n1 (stereo unspecified)	-27	28%	-15%	-9%	-17%	25%
COc1ccc(/C=N/NC(=O)COc2ccc3ccccc3c2)c(C(=O)O)c1OC	-11	12%	16µM*	10%	?	9%
CCc1ccc(NC(=O)Cn2c(=O)nc(-c3ccccc3F)c3cc(Cl)ccc32)cc1	.	.	-1%	-9%	-25%	.
COc1ccc(CN(C(=O)Nc2cccc(Cl)c2)c2ccccn2)cc1OC	.	.	?	-2%	13µM*	.
COCC1CCCN(C(=O)c2cc(COc3ccc(C(C)=O)cc3)on2)C1 (stereo unspecified)	-15	-7%	-22%	6%	-28%	-6%
CN(C)c1ccc(/C=N/n2c(C3CCCCC3)n[nH]c2=S)cc1	-62*	-16%	?	38%	16µM*	-12%
Cc1c(F)cc2c(=O)c(C(=O)O)cn3c2c1CCC3C (stereo unspecified)	.	.	.	-23%[22.9 µM]	.	.
COc1ccc(/C=N/n2c(C3CCCCC3)n[nH]c2=S)c(OC)c1	-6	9%	-17%	40µM*	?	0%

Compound activity deposited in PubChem by National Center for Advancing Translational Sciences (NCATS).
